Activity calls are given as the source filed them.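 The calls were made as follows: active = relative FRET score above 0.01, or acceptor fluorescence over 30% below the sample-well median; inactive = the rest.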

For the assay, the target named is Protein Rev (Human immunodeficiency virus type 1 group M subtype B (isolate WMJ22)) (UniProt P05866). The experiment in a line: disruptors of Rev peptide-RRE RNA complex – biochemical, FRET, acceptor and relative FRET calls, confirmation (AID 837).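 Also: relative FRET combines rise in Cy5 acceptor with fall in fluorescein donor.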 Particulars: Fl-Rev peptide / Cy5-RRE RNA FRET, 1536-well; at 8 µM.
Protein Rev (Human immunodeficiency virus type 1 group M subtype B (isolate WMJ22)), sequence (P05866 whole entry, looked up): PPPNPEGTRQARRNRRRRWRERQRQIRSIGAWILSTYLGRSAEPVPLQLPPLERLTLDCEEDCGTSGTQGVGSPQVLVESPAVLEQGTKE
Turning to `CCCCCCCCOc1ccc(C2OC34CCCCC3C(C#N)(C#N)C2(C#N)C(=N)O4)cc1` (stereo not given), the molecule was classed as inactive. For `Cc1cc(C)cc(NC2=NC3(CCCCC3)N=C(N)N2)c1` the value was “inactive”. On to `Cc1ccc(Nc2nc(N)nc(CSc3nnnn3-c3ccccc3)n2)cc1`, for which the call was inactive. With `O=[N+]([O-])c1ccc2nc(-c3ccc(Cl)cc3)n(OCc3ccccc3)c2c1` the entry was “inactive”; with `Cc1cccc(N2C(N)=NC(N)=NC23CCCCC3)c1`, “inactive”; with `CC(C)C(C(=O)O)N1C(=O)/C(=C/C=C/c2ccco2)SC1=S` (stereo not given), “inactive; quenches the donor”. Turning to `CN1CCN(Cc2cccc(Oc3ccc(Cl)cc3)c2)CC1`, the result was inactive. On to `COc1cccc(OC)c1-c1nn2c(-c3cc(-c4ccccc4)n[nH]3)nnc2s1`, for which the result was active. For `Nc1nc(Nc2ccccc2)nc2ccccc12`, the outcome was inactive. Turning to `COc1ccc(CSc2nnc(C)n2N)cc1`, the molecule was classed as inactive. Regarding `N#Cc1c(NCCN)nc(-c2ccco2)c2c1CCCC2`, the molecule was classed as inactive. For the molecule `C1=C2C[N+]3(CCCC3)CC2Cc2ccc3ccccc3c21` (stereo not given), the molecule was called inactive. Turning to `CCOC(=O)Cn1c(=N)n(CCOc2ccc(OC)cc2)c2ccccc21`, the molecule was called inactive. With `O=C(Nc1nccs1)c1cc2c(s1)-c1ccccc1OC2` the entry was “inactive”; with `CC1CC(c2ccccc2)n2nc(NC(=O)c3cccs3)nc2N1` (stereo not given), “inactive”; with `CCN1C2=NCCCN2c2cc(C)c(C)cc21`, “inactive”. For the molecule `NCCCCCc1nnc(SCc2ccccc2Cl)o1`, the molecule was classed as inactive. As to `Nc1nc(Nc2ccc(Cl)cc2)nc2ccccc12`, the outcome was active. As for `CCOC(=O)[C@@H]1CCNC[C@@H]1c1ccccc1`, the result was inactive. With `CCCCOc1ccc(CSC(=N)N)cc1[N+](=O)[O-]`, the call was inactive.
